# About 83,000 compounds went through this panel and 20% of them were active in at least one assay; those are over-represented in the sample as a whole.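 48-hour exposure, single concentration, 96-well plates; percent growth endpoint where 0 means no net growth. Active: below 10.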 The source made the active and inactive calls.
# Test system: HL-60(TB) leukemia
# Test: NCI-60 one-dose screen, 48 h (100 = growth as untreated, 0 = no growth, -100 = all killed)
# Details: 10 µM unless noted
row,Compound,growth
1,O=[N+]([O-])c1ccc2nc3c4ccccc4c4ccccc4c3nc2c1,77.2% (inactive)
2,Cc1cc2nc(C(Cl)Cl)nc(-c3ccc(Cl)cc3)n2n1,-8.18% (active)
3,Nc1nc(=S)ss1,87.8% (inactive)
4,CN1CCN(c2ccc3nc(-c4ccc5nc(-c6ccc(OCCC(C)(C)C)cc6)[nH]c5c4)[nH]c3c2)CC1,10.5% (inactive)
5,CCC(c1cccc(O)c1)C(CC)c1cccc(O)c1 (stereo not given),20.7% (inactive)
6,COc1ccc2c(c1)C(=O)/C(=C/c1ccc(O)cc1)O2,59.4% (inactive)
7,CCCCCCCCCCNC(=O)CCl,95.8% (inactive)
8,CNc1cc(C(=O)O)nc(NC)n1,105% (inactive)
9,COc1ccccc1S(=O)(=O)Nc1ccc2c3c(cc(-c4cnn(C)c4)nc13)C(=O)N2C,-30.1% (active)
10,COc1cc(Nc2ncc(F)c(Nc3ccc4c(n3)N(COP(=O)(O)O)C(=O)C(C)(C)O4)n2)cc(OC)c1OC,52.8% (inactive)
11,CC(C)Cc1nc(Nc2ccccc2)[nH]c(=O)c1C#N,57.7% (inactive)
12,COc1ccc(Oc2[nH]n(C3=Nc4ccccc4Sc4ccccc43)c(=O)c2C#N)cc1,112% (inactive)
13,COC(=O)[C@]12CCC(C)(C)C[C@H]1[C@H]1/C(=N/OCCc3nn[nH]n3)C[C@@H]3[C@@]4(C)CC[C@H](OC(C)=O)C(C)(C)[C@@H]4CC[C@@]3(C)[C@]1(C)CC2,10.4% (inactive)
14,O=C1c2ccccc2CCc2ccccc21,90% (inactive)
15,COC(=O)c1nc(=S)[nH]c(C(=O)OC)c1C(=O)c1ccccn1,97.9% (inactive)
16,c1ccc(Cn2cc(-c3nc4ccccc4s3)c3cccnc32)cc1,115% (inactive)
17,O=C(Nc1ccncc1)C(=O)c1cn(S(=O)(=O)c2ccc(F)cc2)c2ccccc12,0.498% (active)
18,O=C(/C=C\c1ccco1)/C=C/c1ccco1,106% (inactive)
19,CC(C)C1(C(C)C)NC(=O)NC1=O,95.1% (inactive)
20,COc1cc(/C=C/C(=O)c2cc(-c3ccccc3)ccc2O)cc(OC)c1OC,42.6% (inactive)

row,Compound,growth
1,Brc1ccc2c(c1)-c1ccccc1C1=NCCN12,18.2% (inactive)
2,CCOC(=O)c1sc(NC(=O)c2cc(OC)c(OC)c(OC)c2)nc1C,102% (inactive)
3,CC1CCCCN1C(=S)Nc1ccc(S(=O)(=O)N2CCCCC2)cc1 (stereo not given),102% (inactive)
4,COc1ccc(C2c3ccc4ccccc4c3Oc3ncnc(N)c32)cc1 (stereo not given),89% (inactive)
5,COc1cc(NCCCCCN=C(N)NC(N)=NC(C)C)c2ncccc2c1,1.51% (active)
6,Cc1ccc(O)c(C(=O)c2ccccc2)c1,73.1% (inactive)
7,CCN1C(=O)c2ccc3c4c(ccc(c24)C1=O)C(=O)N(CCCNCc1ccccc1OC)C3=O,-52.6% (active)
8,O=C1C(N2CCOCC2)=C(I)C(=O)c2ncccc21,80.9% (inactive)
9,Cc1ccc(C2=NN3C(C2)c2cc(Br)ccc2OC32CCN(Cc3ccccc3)CC2)o1 (stereo not given),90.4% (inactive)
10,Cc1nn2c(-c3nc4ccc(Cl)cc4[nH]3)c(-c3ccc(F)cc3)nc2s1,117% (inactive)
11,O=C1OC(c2ccccc2)(c2ccccc2)c2ccsc21,86.6% (inactive)
12,Cc1ccc(S(=O)(=O)OC[C@@]2(C)CC[C@]3(C)CC[C@]4(C)C(=CC[C@@H]5[C@@]6(C)CCCNC(C)(C)[C@@H]6CC[C@]54C)[C@@H]3C2)cc1,-63% (active)
13,S=C(Cc1ccc2c(c1)CCCC2)N1CCOCC1,85% (inactive)
14,OC(CCCCCCCCC(O)CN1CCc2ccccc2C1)CN1CCc2ccccc2C1 (stereo not given),95.1% (inactive)
15,O=C(O)CCCN1C(=O)CSC1=S,103% (inactive)
16,CCN1CCN(C(=O)[C@]23CC[C@@H](C)[C@H](C)[C@@H]2C2=CC[C@@H]4[C@@]5(C)C/C(=C/c6ccncc6)C(=O)C(C)(C)[C@@H]5CC[C@@]4(C)[C@]2(C)CC3)CC1,-33.1% (active)
17,Cc1n(Cc2ccc3ccccc3c2)cc[n+]1Cc1ccc2ccccc2c1,-38.1% (active)
18,O=C(N/N=C/c1ccccc1Cl)c1ccccc1Nc1ccnc(C(F)(F)F)c1,-20.1% (active)
19,Nc1c(C(=O)Nc2ccccn2)sc2nc3c(cc12)CCCC3,5.35% (active)
20,Cn1c(=O)c2[nH]c(CC(=O)O)nc2n(C)c1=O,110% (inactive)
